Assay results: PubChem BioAssay AID1851 (National Center for Advancing Translational Sciences (NCATS), 2009)
Where “and” joins values, the source holds several entries; their conditions need not be identical. Equal entries are not always repeated. Hit rate of the full screen: of about 16,000 compounds, about 5,700 (36%) were called active. Not shown: some 24% with an inconclusive outcome. This is one part of the list. Unmarked numbers belong to inactive results. The call rests on the fitted dose curve; in most records, active means well fitted curve in the direction sought with a large enough effect; inconclusive means small, poorly fitted or top-dose-only effect, or effect the other way; inactive means no such curve, though single readings can be large or run the other way.

Biological target: Cytochrome P450 1A2 (Homo sapiens) (UniProt P05177)
Assay: Cytochrome panel assay with activity outcomes
Settings: recombinant CYP, pro-luciferin dealkylation, luminescence, p450-cyp1a2; series mostly up to 57.1 µM; activity, negative = inhibition: at the top concentration
On the % scale 0 is the no-effect control and ±100 the full control effect.

Chain of Cytochrome P450 1A2 (Homo sapiens) (P05177 whole entry, looked up): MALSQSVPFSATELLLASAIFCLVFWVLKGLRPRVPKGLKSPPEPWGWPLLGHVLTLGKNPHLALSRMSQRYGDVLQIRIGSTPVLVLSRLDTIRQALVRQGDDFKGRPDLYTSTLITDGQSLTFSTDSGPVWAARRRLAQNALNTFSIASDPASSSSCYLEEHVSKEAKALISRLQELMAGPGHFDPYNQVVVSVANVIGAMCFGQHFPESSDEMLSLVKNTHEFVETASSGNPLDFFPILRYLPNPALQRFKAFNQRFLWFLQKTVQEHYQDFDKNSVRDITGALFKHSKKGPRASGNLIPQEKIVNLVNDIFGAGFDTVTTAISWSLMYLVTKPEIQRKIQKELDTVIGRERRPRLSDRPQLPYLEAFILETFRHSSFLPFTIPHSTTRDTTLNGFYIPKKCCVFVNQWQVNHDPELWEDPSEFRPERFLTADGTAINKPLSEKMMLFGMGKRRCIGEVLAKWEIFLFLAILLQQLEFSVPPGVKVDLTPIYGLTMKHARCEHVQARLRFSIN

| SMILES | activity, negative = inhibition | AC50 |
| --- | --- | --- |
| C/C(CCN1CCCCc2nc(C)c(C)cc21)=N\O[C@@H](C)c1cn([C@H](CO)Cc2ccccc2)nn1 | -1.07% [at 11.4 µM] and -1.23% [at 11.4 µM] | – |
| Cc1ccc(OCCCn2c(=O)sc3ccccc32)cc1 | -65.4% | – |
| CCC(C(=O)c1ccccc1)N(C(=O)c1ccccc1Cl)N1C(=O)C2C3C=CC(C3)C2C1=O (stereo not given) | 4.91% | – |
| Cc1cc(C)n(-c2cc(N3CCN(S(=O)(=O)c4ccc(C)c(C)c4)CC3)ccc2[N+](=O)[O-])n1 | 5.25% | – |
| CC(C)C(=O)Nc1cc2c(cc1C(=O)c1ccccc1)OCCO2 | – | 14.1 µM (active) |
| Nc1[nH]n2c(=O)c3c(nc2c1N=Nc1ccccc1)CCCC3 | – | 5.62 µM (active) |
| c1ccc(CNc2ccnc(-c3ccoc3)n2)cc1 | – | 2.51 µM (active) |
| CCOc1ccc(/C=C/C2=Cc3c(sc(NC(=O)CSc4n[nH]c(N)n4)c3C#N)C(C)(C)C2)cc1 | -14.8% | – |
| COc1ccccc1C(c1nnnn1C(C)(C)C)N1CCCc2ccccc21 (stereo not given) | -8.86% | – |
| CCOc1ccc(/C(O)=C2/C(=O)C(=O)N(CCOCCO)C2c2cccnc2)cc1 (stereo not given) | -14.1% | – |
| Clc1ccc2c(NCCNC3CCCCC3)ccnc2c1 | -10.2% [at 2.29 µM] | – |
| O=C1CCC=C1[C@@H](O)CCc1ccccc1 | -4.4% [at 11.4 µM] | – |
| O=C(O)c1ccccc1OP(=O)(O)O | -1.68% [at 25.6 µM] | – |
| O=C(CN1CCCCC1)Nc1nnc(-c2ccc([N+](=O)[O-])cc2)s1 | -14.5% | – |
| CN1CCN(C2=Cc3ccccc3Oc3ccc(Cl)cc32)CC1 | – | 20 µM (active) |
| O=C(c1ccco1)N1CCC[C@@]2(CCN(C(c3ccccc3)c3ccccc3)C2)C1 | – | 25.1 µM (active) |
| COc1cccc(Cn2c(=O)c(-c3ccc(Cl)cc3)nc3cnc(N4CCN(C)CC4)nc32)c1 | -16.3% | – |
| CCc1c(O)c2c(c(O)c1C(C)=O)C(=O)c1c(cc(O)c(C(=O)O)c1C(=O)O)C2=O | -33.1% [at 11.4 µM] | – |
| O=C(O)NCc1ccccc1 (tested in a mixture with another compound) | – | 3.16 µM (active) |
| COc1ccc(C=Nc2c(O)ccc3ccccc23)cc1OC | – | 0.251 µM (active) |
| CC(C)OC(=O)C(C)(C)Oc1ccc(C(=O)c2ccc(Cl)cc2)cc1 | – | 5.01 µM (active) |
| CCCCOc1ccc(-c2nnn(CC(=O)c3c[nH]c4ccccc34)n2)cc1 | 9.73% | – |
| COc1ncc2nc(CCc3ccccc3)c(=O)n(CCC#N)c2n1 | – | 15.8 µM (active) |
| O=C(c1ccc([N+](=O)[O-])cc1)n1nc(-c2ccccc2)nc1NCc1ccccc1 | – | 7.08 µM (active) |
| CC(C)c1cccc2nc3c(c([Si](C)(C)C)c12)Cn1c-3cccc1=O | – | 15.8 µM (active) |

| SMILES | activity, negative = inhibition | AC50 |
| --- | --- | --- |
| O=C(O)c1cccnc1 | -3.39% [at 25.6 µM] | – |
| CC(=O)N1CCC2(CCCN(C(=O)Nc3cccc(F)c3)C2)CC1 | -8.44% | – |
| c1ccc(-c2nc(CSc3n[nH]c(-c4cccs4)n3)cs2)cc1 | – | 2.82 µM (active) |
| Cc1nc2nc(-c3ccc(Cl)cc3)nn2c(C)c1Cl | – | 0.562 µM (active) |
| COc1cccc(-c2nnc3n2N=C(C(C)(C)C)CS3)c1 | – | 2.82 µM (active) |
| O=S(=O)(c1cnccc1N1CCN(CCO)CC1)N1CCCC1 | -8.25% [at 2.29 µM] | – |
| COc1ccc(OC)c2[nH]c(=O)c(CCNS(=O)(=O)c3ccccc3)cc12 | – | 12.6 µM (active) |
| CCN1C/C(=C\c2cccc(C)c2)c2nc3ccccc3c(C(=O)O)c2C1 | 5.47% | – |
| COc1ccccc1CNc1nc(-c2cccc(C#N)c2)nc2ccccc12 | – | 1.26 µM (active) |
| COCCn1c(=O)c(-c2ccccc2)nc2cnc(Oc3cccc(Cl)c3)nc21 | – | 1 µM (active) |
| O=C(N/N=C/c1cccc(Oc2ccccc2)c1)c1cccc(Br)c1 | – | 0.891 µM (active) |
| COc1ccccc1-c1ccc2ncnc(NCCN3CCOCC3)c2c1 | – | 15.8 µM (active) |
| COC(=O)C/C=C\[C@@H](C)[C@@H](/C=N\OC[C@@H]1O[C@H](c2ccccc2)C=C[C@@H]1Oc1ccc(OC)cc1)OC | 10.1% [at 11.4 µM] | – |
| CCOC(=O)c1ccc(-c2ccc(CO)o2)cc1 | – | 2.51 µM (active) |
| O=C1CC(N2CCOCC2)C(=O)N1c1cccc(Cl)c1 (stereo not given) | 2.37% | – |
| Fc1ccc(Cn2c(SCc3ccc(F)c(C(F)(F)F)c3)nnc2C(F)(F)F)cc1 | -29.4% | – |
| COc1ccc(-c2cc(C(F)(F)F)nc(N3CCCCC3)n2)cc1OC | – | 0.631 µM (active) |
| Cc1[nH]nc(Nc2ccccc2)c1[N+](=O)[O-] | – | 1 µM (active) |
| CN1CCN(Cc2nc3cccc4c3c([n+]2[O-])-c2ccccc2-4)CC1 | – | 1.26 µM (active) |
| NC(N)=NN=Cc1c(Cl)cccc1Cl | – | 7.94 µM (active) and 3.98 µM (active) |
| CCCCC(=O)Nc1ccc(C(=O)NNC(=O)CCc2ccccc2)cc1 | 0.428% | – |
| N#Cc1cccc(-c2cc(NCc3cccs3)ncn2)c1 | – | 0.794 µM (active) |
| c1ccc(-n2ncc3c2ncn2cnnc32)cc1 | – | 6.31 µM (active) |
| Cc1cc(NCCO)c2ccccc2n1 | -24.6% | – |
| Cc1ccc(S(=O)(=O)O/N=C2/CCCc3occc32)cc1 | -10% | – |

| SMILES | activity, negative = inhibition | AC50 |
| --- | --- | --- |
| Nc1nc2c(c(=O)[nH]1)N[C@H](CCNc1ccc(C(=O)O)cc1)CN2 | -4.28% [at 11.4 µM] | – |
| O=C(CN1CCN(S(=O)(=O)c2ccccc2)CC1)NC(=O)NCc1ccccc1 | -22.6% | – |
| CO[C@H]1COC(=O)C/C=C\[C@@H](C)COC(=O)[C@@H](C)NC(=O)C/C=C\[C@@H]1C | -10.1% [at 11.4 µM] | – |
| NC(=S)Nc1cccc2cccnc12 | – | 12.6 µM (active) |
| Cc1ccc(NC(=O)/C(=C/c2cccc([N+](=O)[O-])c2)NC(=O)C2CCCCC2)c(C)c1 | 10.1% | – |
| CCCC(=O)Nc1nnc(Cc2ccccc2)s1 | – | 12.6 µM (active) |
| CN(C)CCOC(=O)c1ccc(N)cc1 | 1.14% [at 11.4 µM] | – |
| CC(=O)c1cc(NC(=O)c2ccccc2)c(=O)oc1/C=C/N(C)C | – | 12.6 µM (active) |
| Fc1ccc(-c2cnc(-c3cccs3)o2)cc1 | – | 2.82 µM (active) |
| COc1ccccc1CN1CCC2(CC1)CCN(C(C)=O)CC2 | 13.1% | – |
| Cc1cc(C(=O)CSc2nnc(-c3ccccc3)o2)c(C)n1CC1COc2ccccc2O1 (stereo not given) | -16.3% | – |
| Cc1ccc2occ(/C=C/C(=O)O)c(=O)c2c1 | -2.47% | – |
| CS(=O)(=O)c1ccc(Cn2c3c(c4cc(F)cc(F)c42)CCC[C@H]3CC(=O)O)cc1 | – | inactive |
| CCn1c(SCc2ccc(Cl)cc2Cl)nc2nc3c(cc2c1=O)CCCC3 | – | 3.55 µM (active) |
| CSc1ccc(C#N)cc1NC(=O)c1cccc(Cl)c1 | – | 6.31 µM (active) |
| CC(C)CCn1c(Oc2ccccc2Cl)nc2c1c(=O)n(C)c(=O)n2C | – | 14.1 µM (active) |
| C[C@H](C(=O)c1ccccc1)[C@@H](c1ccccc1)N1CCOCC1 | -14.9% [at 11.4 µM] | – |
| Nc1nonc1-c1nc2ccccc2n1Cc1ccc(F)cc1Cl | – | 0.2 µM (active) |
| N#Cc1cccc(-c2nc(NCc3ccccc3)c3ccccc3n2)c1 | – | 0.398 µM (active) |
| Cc1ccc(C2CC(=O)c3cnc(N4CCc5ccccc5C4)nc3C2)cc1 (stereo not given) | -13.4% | – |
| Cn1ncc2c(Cl)ncnc21 | -5.24% [at 11.4 µM] | – |
| CN1CCN(c2ccc([N+](=O)[O-])cc2C(=O)N2CCOCC2)CC1 | -4.87% | – |
| CCOc1ccccc1Nc1ccc(N)cc1S(=O)(=O)O | -12.6% [at 2.29 µM] | – |
| Cc1cnc(CNc2ncncc2-c2ccccc2C#N)cn1 | – | 0.251 µM (active) |
| O=[N+]([O-])c1ccc(CSc2ncnc3c2ncn3[C@@H]2O[C@@H](CO)[C@@H](O)[C@H]2O)cc1 | -12.3% | – |

| SMILES | activity, negative = inhibition | AC50 |
| --- | --- | --- |
| CCOc1ccccc1NC(=O)CCC(=O)O | 0.745% | – |
| COc1ccc(-n2c(=O)c(C)nc3cnc(N4CCOCC4)nc32)cc1 | – | 12.6 µM (active) |
| Cc1nc(NC(=O)c2ccccc2)sc1-c1csc(Nc2cccc(F)c2)n1 | – | 11.2 µM (active) |
| CCCS(=O)(=O)N1CCCC(C(=O)NCCN2CCOCC2)C1 (stereo not given) | -13.1% | – |
| Cc1onc(-c2c(Cl)cccc2Cl)c1C(=O)N1CCc2ccccc2C1 | -17.5% | – |
| COc1ccc(CNC(=O)C2CSC(=O)C2)cc1 (stereo not given) | -0.484% | – |
| c1ccc2c(c1)oc1c(NCCCn3ccnc3)ncnc12 | – | 0.0562 µM (active) |
| Cc1ccccc1OCC(=O)OC1CCN(C)CC1 | 5.7% | – |
| CCOc1cc(/C=N/O)cc(Cl)c1OC | – | 1.41 µM (active) |
| Cc1cc(C)c(NC(=O)CS(=O)CC(=O)NCCCc2ccccc2)c(C)c1 (stereo not given) | 0.118% | – |
| CCN(CC)c1ccc(/C=C/c2nc3ccccc3s2)cc1 | – | 2.51 µM (active) |
| Cc1ccc(NCC(=O)N/N=C/c2ccc(OC(=O)c3ccco3)cc2)cc1 | – | 7.08 µM (active) |
| COC(=O)C1=C(C)OC(N)=C(C#N)C1c1cc(OC)ccc1OC (stereo not given) | – | 15.8 µM (active) |
| COc1ccc2c(c1)Cc1cc(N=[N+]([O-])c3ccc4c(c3)Cc3cc(OC)ccc3-4)ccc1-2 | – | 1.58 µM (active) |
| Nc1ncnc2c([C@@H]3O[C@@H](CO)[C@H](O)[C@@H]3O)nsc12 | -16.8% [at 2.29 µM] | – |
| CC1=C(C(=O)OCc2ccccc2)C(c2cccnc2)c2c(n(C)c(=O)n(C)c2=O)N1 (stereo not given) | -26.2% | – |
| CCOC(=O)Nc1ccc2c(c1)N(C(=O)CCN1CCN(C)CC1)c1ccccc1S2 | – | inactive |
| CO[C@H]1C=CO[C@]2(C)Oc3c(C)c(O)c4c(O)c(c5c(c4c3C2=O)NC2(CCN(CC(C)C)CC2)N=5)=NC(=O)C(C)=CC=C[C@@H](C)[C@@H](O)[C@@H](C)[C@@H](O)[C@@H](C)[C@@H](OC(C)=O)[C@@H]1C | -11.4% [at 25.6 µM] | – |
| OCCN1CCOCCOCCN(CCO)CCN(CCO)CC1 | -6.35% | – |
| Cc1cccc(C(=O)NC(=S)N2CCN(C)CC2)c1 | -21.4% | – |
| COc1ccc(-n2c(C)nn(C)c2=O)cc1 | -5.51% | – |
| CC(C)C(C(=O)NCC1CCCO1)N(Cc1ccco1)C(=O)CNS(=O)(=O)c1ccc(F)cc1 (stereo not given) | -23.5% | – |
| c1ccc(-c2ccc3c(c2)c2c4n3CCN=C4CCC2)cc1 | – | 2.82 µM (active) |
| Cc1cc(C)c(C#N)c(SCS(=O)c2ccc(C(C)(C)C)cc2)n1 (stereo not given) | – | 20 µM (active) |
| O=C(C=C1SCCS1)/C=C/c1ccco1 | – | 11.2 µM (active) |
